Measured values: PubChem BioAssay (NCATS)
“And” between values parts separate entries of the source, which are not always exact repeats. Equal entries are not always repeated. Records with an inconclusive call do not appear. The source made the active and inactive calls. Unless noted, calls follow the shape of the dose curve; as a rule, active = well fitted curve in the direction sought with a large enough effect; inconclusive = small, poorly fitted or top-dose-only effect, or another doubt; inactive = no such curve, though single readings can be large; an effect the other way counts as inactive or inconclusive.

How the values were obtained:
[1] = molecular target: Cellular tumor antigen p53 (Homo sapiens) (UniProt P04637); assay: Primary qHTS for small molecule compounds that upregulate eGFP-tagged delta133p53alpha (in N-terminal) cells. (AID 2060322); settings: NCI-H358 eGFP-delta133p53alpha fluorescence, 24 h; activation: stronger effect = higher value; also: nearly all actives have a fitted effect of over 75% in size; also: potency is read from the fitted curve at half-maximal effect;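 as to activation: cells pre-induced with doxycycline then dosed without doxycycline; series mostly up to about 56 µM; 0% = DMSO vehicle and 100% = reference activator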
Summary of the method: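 NCI-H358 cells pre-induced 24 h with 10 ng/ml doxycycline for eGFP-delta133p53alpha, plated dox-free and exposed 24 h at 37C to titrated compounds. Fixed, Hoechst-stained; gated GFP peak intensity by laser scanning cytometry, normalized to DMSO (0%) and 57.5 uM 5-azacytidine (100%).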

[2] = molecular target: Aldehyde dehydrogenase, mitochondrial (Homo sapiens) (UniProt P05091); assay: qHTS for Inhibitors of the Aldehyde Dehydrogenase Family (ALDH2) Confirmatory screens (AID 2061303; active = well fitted inhibition curve with a large enough effect; title and protocol of this record describe different tests; also: nearly all actives have a fitted effect of over 45% in size; also: potency is read from the fitted curve at half-maximal effect)
[3] = qHTS for Inhibitors of the Aldehyde Dehydrogenase Family (ALDH1A2, ALDH1A3, ALDH2, ALDH3A1) (AID 2061307); also: nearly all actives have a fitted effect of over 50% in size; as to Potency: test system not described further here; potency is read from the fitted curve at half-maximal effect
[4] = molecular target: Aldehyde dehydrogenase, mitochondrial (Homo sapiens) (UniProt P05091); assay: qHTS for Inhibitors of the Aldehyde Dehydrogenase Family (ALDH2) Primary screen (AID 2061308); also: nearly all actives have a fitted effect of over 55% in size; also: potency is read from the fitted curve at half-maximal effect
[5] = molecular target: Retinaldehyde dehydrogenase 3 (Homo sapiens) (UniProt P47895); assay: qHTS for Inhibitors of the Aldehyde Dehydrogenase Family (ALDH1A3) Confirmatory screens (AID 2061311); also: nearly all actives have a fitted effect of over 60% in size; also: potency is read from the fitted curve at half-maximal effect
[6] = molecular target: Retinaldehyde dehydrogenase 3 (Homo sapiens) (UniProt P47895); assay: qHTS for Inhibitors of the Aldehyde Dehydrogenase Family (ALDH1A3) Validation screen (AID 2061312); also: % is scaled to controls: 0 for no effect and ±100 for the full control effect; nearly all actives have a fitted effect of over 45% in size
[7] = molecular target: Retinal dehydrogenase 2 (Homo sapiens) (UniProt O94788); assay: qHTS for Inhibitors of the Aldehyde Dehydrogenase Family (ALDH1A2) Confirmation screens (AID 2061314); also: nearly all actives have a fitted effect of over 65% in size
[8] = molecular target: Retinaldehyde dehydrogenase 3 (Homo sapiens) (UniProt P47895); assay: qHTS for Inhibitors of the Aldehyde Dehydrogenase Family (ALDH1A3) Primary screen (AID 2061315);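 also: plate controls were DMSO vehicle for no effect and reference inhibitor for full effect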
[9] = molecular target: Aldehyde dehydrogenase 1A1 (Homo sapiens) (UniProt P00352); assay: qHTS for Inhibitors of the Aldehyde Dehydrogenase Family (ALDH1A1) Confirmatory screens (AID 2061316); also: nearly all actives have a fitted effect of over 65% in size; also: potency is read from the fitted curve at half-maximal effect
[10] = BET inhibitor-based combinations targeting novel dependencies in MECOM-rearranged (r) AML: OCI-AML3 cell line (AID 2202232); settings: Potency: OCI-AML3 viability;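 also: series mostly up to about 46 µM; plate controls were DMSO vehicle wells for no effect and wells without cells for full effect; nearly all actives have a fitted effect of over 35% in size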
Summary of the method: (§1)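 AML cell lines seeded at 500 cells/well, treated with 11-point dose curves for 48 h. Viability by CellTiter-Glo luminescence, normalised to DMSO and empty wells; activity expressed as AUC and per-cell-line Z-transformed AUC.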

[11] = BET inhibitor-based combinations targeting novel dependencies in MECOM-rearranged (r) AML: MV-4-11 cell line (AID 2202233);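 also: plate controls were DMSO for no effect and blank wells for full effect; nearly all actives have a fitted effect of over 45% in size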
Summary of the method: (§2)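 Cells at 500/well were exposed for 48 hr to MIPE v5.0 drugs as 11-point dose curves. Viability was read by CellTiter-Glo luminescence and normalized to DMSO and empty-well controls. Activity was expressed as AUC and per-cell-line Z-AUC.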

[12] = BET inhibitor-based combinations targeting novel dependencies in MECOM-rearranged (r) AML: HNT-34 cell line (AID 2202234);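 also: plate controls were vehicle wells for no effect and cell-free wells for full effect; nearly all actives have a fitted effect of over 35% in size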
Summary of the method: as §2

[13] = BET inhibitor-based combinations targeting novel dependencies in MECOM-rearranged (r) AML: UCSD-AML1 cell line (AID 2202235);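 also: series mostly up to about 46 µM; plate controls were DMSO vehicle wells for no effect and blank wells for full effect; nearly all actives have a fitted effect of over 40% in size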
Summary of the method: as §2

[14] = BET inhibitor-based combinations targeting novel dependencies in MECOM-rearranged (r) AML: AML-191 cell line (AID 2202236;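 also: plate controls were vehicle wells for no effect and wells without cells for full effect; nearly all actives have a fitted effect of over 35% in size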)
Summary of the method: as §1

[15] = BET inhibitor-based combinations targeting novel dependencies in MECOM-rearranged (r) AML: AML-194 cell line (AID 2202237;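 also: plate controls were vehicle wells for no effect and wells without cells for full effect; nearly all actives have a fitted effect of over 40% in size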)
Summary of the method: as §1

[16] = BET inhibitor-based combinations targeting novel dependencies in MECOM-rearranged (r) AML: SET-2 cell line (AID 2202231); settings: SET-2 AML cells viability, CellTiter-Glo luminescence, 48 h; viability: stronger effect = lower value, series mostly up to about 46 µM;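 also: plate controls were DMSO treated cells for no effect and wells without cells for full effect; nearly all actives have a fitted effect of over 35% in size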
Summary of the method: as §1

Cellular tumor antigen p53 (Homo sapiens), sequence (P04637 whole entry, looked up): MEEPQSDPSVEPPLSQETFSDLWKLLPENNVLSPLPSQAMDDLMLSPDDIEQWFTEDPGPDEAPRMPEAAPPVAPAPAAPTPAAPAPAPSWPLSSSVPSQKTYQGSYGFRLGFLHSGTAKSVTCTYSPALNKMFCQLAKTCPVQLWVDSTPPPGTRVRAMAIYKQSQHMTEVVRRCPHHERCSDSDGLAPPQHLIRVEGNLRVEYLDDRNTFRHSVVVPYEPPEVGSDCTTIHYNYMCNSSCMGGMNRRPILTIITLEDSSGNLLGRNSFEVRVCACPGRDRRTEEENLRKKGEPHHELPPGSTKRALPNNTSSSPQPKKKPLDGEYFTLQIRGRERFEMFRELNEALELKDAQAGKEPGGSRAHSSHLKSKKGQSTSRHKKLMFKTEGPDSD

OC[C@H]1O[C@@H](n2cnc3c2NC=NC[C@H]3O)C[C@@H]1O
inactive: activation [1] -7.16% | Potency [2] | Potency [3] | Potency [4] | Potency [5] | Potency [6] | Potency [7] | Potency [8] | Potency [9] | Potency [10] | Potency [11] | Potency [12] | Potency [13] | Potency [14] | Potency [15]

CC1=NN(c2ccccc2)C(=O)C1
active: Potency [2] 12.6 µM | Potency [3] 6.31 µM | Potency [4] 0.794 µM | Potency [5] 8.91 µM | Potency [9] 1.42 µM
inactive: activation [1] -3.42% and 10.7% and -17% | viability [16] 112% | Potency [10] | Potency [11] | Potency [12] | Potency [13] | Potency [14] | Potency [15]

CNC(=O)c1cc(Oc2ccc(NC(=O)c3cccc(C(F)(F)F)c3)cc2)ccn1
inactive: activation [1] 8.04% | Potency [2] | Potency [4] | Potency [7] | Potency [8] | Potency [9]
active: Potency [3] 6.34 µM

Cc1ccc(-c2c(C(=O)CCl)n(CCCO)c3ncnc(N)c23)cc1
active: Potency [1] 12 µM
inactive: Potency [2] | Potency [3] | Potency [4] | Potency [8] | Potency [9]

C/C=C1\[C@H](O[C@@H]2O[C@H](CO)[C@@H](O)[C@H](O)[C@H]2O)OC=C(C(=O)OC)[C@H]1CC(=O)OC[C@H]1O[C@@H](OCCc2ccc(O)cc2)[C@H](O)[C@@H](O)[C@@H]1O
inactive: activation [1] -1.53% | Potency [2] | Potency [3] | Potency [4] | Potency [7]

NCCCCN(Cc1nc2ccccc2[nH]1)[C@H]1CCCc2cccnc21
inactive: activation [1] 1.43% | Potency [2] | Potency [3] | Potency [4] | Potency [6] | Potency [7] | Potency [8] | Potency [9]

COc1cc(/C=C/C(=O)O[C@H]2[C@H](OC(=O)/C=C/c3cc(OC)c(O)c(OC)c3)O[C@H](CO[C@@H]3O[C@H](CO)[C@@H](O)[C@H](O)[C@H]3O)[C@@H](O)[C@@H]2O)ccc1O
inactive: activation [1] -3.57% | Potency [2] | Potency [3] | Potency [4] | Potency [7] | Potency [9]

NC1(c2ccc(NC(=O)c3ccnc(-c4cc(C(=O)O)ccn4)c3)cc2)CC1
inactive: activation [1] 15.7% | Potency [2] | Potency [3] | Potency [4] | Potency [8]

C=C(C)C(=O)O[C@H]1[C@H]2C(=C)C(=O)O[C@@H]2/C=C(\CO)CC/C=C(/C=O)[C@@H]1O
inactive: activation [1] -6.11% | Potency [2] | Potency [3] | Potency [4] | Potency [7]

O=C1C(c2c(O)[nH]c3ccccc23)=Nc2ccccc21
inactive: activation [1] -10.6% and 17.7% | Potency [2] | Potency [3] | Potency [4] | Potency [5] | Potency [8] | Potency [9] | viability [16] 103% | Potency [10] | Potency [12] | Potency [13] | Potency [14] | Potency [15]
